Here are results for 7 compounds from PubChem BioAssay (Tox21).

The nature of test [1]: qHTS assay to identify small molecule antagonists of the thyroid receptor (TR) signaling pathway - cell viability counter screen (AID 743064). Also: nearly all actives have a fitted effect of over 50% in size. The method in brief: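 In-well cytotoxicity read by CellTiter-Fluor (30 min, 37 C) following 23.5 h exposure of GH3 cells bearing a TRE-luciferase sensor. Compounds were added alongside 1 nM (final) T3 to drive TR transactivation.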
Background: qHTS replaces the single test concentration by a dilution series.

Test [2] in a line: qHTS assay to identify small molecule antagonists of the thyroid receptor (TR) signaling pathway (AID 743065). Also: series mostly up to about 70 µM; nearly all actives have a fitted effect of over 55% in size. The gist of the method: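 Antagonism measured as loss of luciferase signal in GH3 cells stably carrying a TRE-luciferase reporter, co-treated with compound and T3 (1 nM final) for 23.5 h at 37 C. Viability was read in the same well by CellTiter-Fluor.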
For test [3], the system named is thyroid hormone receptor (rat, GH3 cells). The test is described as follows: qHTS assay to identify small molecule agonists of the thyroid receptor (TR) signaling pathway (AID 743066; calls by dose curve).
The target of test [4] is Estrogen receptor (Homo sapiens) (UniProt P03372). Kind of test: qHTS assay to identify small molecule antagonists of the estrogen receptor alpha (ER-alpha) signaling pathway (AID 743069; active = well fitted curve in the direction sought with a large enough effect in the signal ratio in the repeat runs, not every such curve was filed as active; the % refers to the signal ratio). The gist of the method:
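ER-alpha-UAS-bla GripTite HEK293 line; 2% charcoal-stripped FBS overnight; plated, 4 hr 37C/5% CO2; cpd in DMSO + 17beta-estradiol, 18 hr 37C; LiveBLAzer B/G FRET substrate 2 hr RT; fluorescence intensity.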

A short description of test [5]: qHTS assay to identify small molecule antagonists of the estrogen receptor alpha (ER-alpha) signaling pathway - cell viability counter screen (AID 743074; calls by dose curve;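 also: HEK293 cells carrying ER-alpha-UAS-bla reporter stimulated with 17beta-estradiol; nearly all actives have a fitted effect of over 45% in size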).
Test [6] has as its target Estrogen receptor (Homo sapiens) (UniProt P03372). Kind of test: qHTS assay to identify small molecule agonists of the estrogen receptor alpha (ER-alpha) signaling pathway (AID 743075; calls by dose curve;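 also: HEK293 GripTite cells with ER-alpha and UAS-driven beta-lactamase reporter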).
Test [7] shares this target. Kind of test: qHTS assay to identify small molecule agonists of the estrogen receptor alpha (ER-alpha) signaling pathway using the BG1 cell line (AID 743079). Also: nearly all actives have a fitted effect of over 20% in size. Also: potency is read from the fitted curve at half-maximal effect.
Test [8] can be described thus: qHTS assay to identify small molecule antagonists of the estrogen receptor alpha (ER-alpha) signaling pathway using the BG1 cell line (AID 743080; calls by dose curve;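 also: BG1 cells stimulated with 17beta-estradiol alongside compound; series mostly up to about 70 µM; nearly all actives have a fitted effect of over 25% in size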). The gist of the method: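 BG1Luc4E2, endogenous ER-alpha, 4xERE-luc; 5 d charcoal-stripped FBS, phenol red free; 24 h plating; cpd + 17beta-estradiol 21.5 h, 37 C/5% CO2; CellTiter-Fluor viability 30 min, then ONE-Glo luciferase 30 min RT.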

The nature of test [9]: qHTS assay to identify small molecule antagonists of the estrogen receptor alpha (ER-alpha) signaling pathway using the BG1 cell line - cell viability counter screen (AID 743081).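 Also: compound given together with 17beta-estradiol as the ER stimulus; series mostly up to about 70 µM; nearly all actives have a fitted effect of over 45% in size.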
Test [10] addresses Aromatase (Homo sapiens) (UniProt P11511). The test is described as follows: qHTS assay to identify aromatase inhibitors (AID 743083). Also: series mostly up to about 70 µM; nearly all actives have a fitted effect of over 55% in size.
Test [11] is described as follows: qHTS assay to identify aromatase inhibitors - cell viability counter screen (AID 743084).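 Also: cells stimulated with testosterone during compound exposure; nearly all actives have a fitted effect of over 55% in size.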
Test [12] addresses Aryl hydrocarbon receptor (Homo sapiens) (UniProt P35869). The test is described as follows: qHTS assay to identify small molecule that activate the aryl hydrocarbon receptor (AhR) signaling pathway (AID 743085).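 Also: HG2L7.5c1 human HepG2 liver cells with stably integrated DRE-driven firefly reporter; series mostly up to about 70 µM; nearly all actives have a fitted effect of over 15% in size.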 The gist of the method: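 Luminescence (ONE-Glo) from a dioxin-responsive-element luciferase reporter in HG2L7.5c1 HepG2 cells after 24 hr compound exposure at 37C; viability measured by CellTiter-Fluor fluorescence beforehand.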

Test [13] in a line: qHTS assay to identify small molecule that activate the aryl hydrocarbon receptor (AhR) signaling pathway - cell viability counter screen (AID 743086).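 Also: HepG2 liver cells carrying the AhR DRE luciferase reporter; series mostly up to about 70 µM; nearly all actives have a fitted effect of over 45% in size.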 The gist of the method:
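Cytotoxicity counter screen: CellTiter-Fluor signal (30 min, 37 C) in 4000 HepG2 cells/well carrying the DRE-luciferase reporter, following 24 h compound exposure at 37 C.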

Test [14] has as its target Peroxisome proliferator-activated receptor gamma (Homo sapiens) (UniProt P37231). Kind of test: qHTS assay to identify small molecule agonists of the peroxisome proliferator-activated receptor gamma (PPARg) signaling pathway (AID 743094; active = well fitted activation curve with a large enough effect in the signal ratio in the repeat runs, not every such curve was filed as active; the % refers to the signal ratio). The method in brief:
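Compounds dissolved in DMSO were added to PPARg UAS-bla HEK293H cells for 17 h at 37C, and reporter expression was quantified by fluorescence intensity after 1 h with LiveBLAzer B/G FRET substrate.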

Test [15] in a line: qHTS assay to identify small molecule antagonists of the peroxisome proliferator-activated receptor gamma (PPARg) signaling pathway - cell viability counter screen (AID 743194). Also: nearly all actives have a fitted effect of over 55% in size. The method in brief: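 Viability was measured as CellTiter-Glo luminescence in GeneBLAzer PPARg UAS-bla HEK293H cells. These cells had been exposed 17 h at 37 C to compounds together with rosiglitazone at 50 nM final, with the beta-lactamase readout taken in the same wells.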

Test [16] is described as follows: qHTS assay for small molecule activators of the heat shock response signaling pathway - cell viability counter screen (AID 743209). Also: nearly all actives have a fitted effect of over 50% in size. The method in brief:
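Readout: CellTiter-Glo luminescence, 30 min at room temperature. System: HSE-bla HeLa cells, 1500/well, plated overnight. Treatment: compounds in DMSO, 5 h at 37 C.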

Test [17] is described as follows: qHTS assay for small molecule activators of the heat shock response signaling pathway (AID 743210; active = well fitted activation curve with a large enough effect in the signal ratio in the repeat runs, with a control signal flat, not every such curve was filed as active; the % refers to the signal ratio;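 also: HeLa cells with beta-lactamase reporter driven by heat shock elements; series mostly up to about 63 µM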). The method in brief: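 HeLa HSE-bla cells, overnight plating; cpd in DMSO 5 h, 37 C; LiveBLAzer B/G FRET substrate 2.5 h RT; fluorescence intensity read.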
Test [18] concerns the target Peroxisome proliferator-activated receptor gamma (Homo sapiens) (UniProt P37231). Kind of test: qHTS assay to identify small molecule antagonists of the peroxisome proliferator-activated receptor gamma (PPARg) signaling pathway (AID 743191; calls by dose curve; also: series mostly up to about 63 µM; nearly all actives have a fitted effect of over 30% in size). The method in brief:
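Beta-lactamase reporter under UAS control in HEK293H PPARg-bla cells; compound treatment 17 h at 37C. Read-out: fluorescence intensity after 1 h room-temperature incubation with LiveBLAzer B/G FRET substrate.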

The nature of test [19]: qHTS assay for small molecule agonists of the antioxidant response element (ARE) signaling pathway (AID 743202; active = well fitted activation curve with a large enough effect in the signal ratio in the repeat runs, not every such curve was filed as active; the % refers to the signal ratio). The method in brief: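 Quantitative high-throughput format in HepG2 cells bearing an integrated ARE-beta-lactamase reporter. Compound exposure lasted 16 h at 37 C, and fluorescence was read 2 h after adding LiveBLAzer B/G substrate at room temperature.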
A short description of test [20]: qHTS assay for small molecule agonists of the antioxidant response element (ARE) signaling pathway - cell viability counter screen (AID 743203; calls by dose curve; also: nearly all actives have a fitted effect of over 55% in size). The method in brief:
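Following 16 hrs of compound treatment at 37C, HepG2 cells with an ARE-controlled beta-lactamase gene were lysed with CellTiter-Glo. Luminescence was read after 30 min at room temperature.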

Results filed as inconclusive are left out. Values without a mark were called inactive. Calls of active or inactive are those of the source. Unless noted, calls follow the shape of the dose curve; as a rule, active = well fitted curve in the direction sought with a large enough effect in the repeat runs; inconclusive = weak or mixed curves; inactive = no such curve, though single readings can be large; an effect the other way counts as inactive or inconclusive.
% is scaled to controls: 0 for no effect and ±100 for the full control effect.

Sequence of Aromatase (Homo sapiens) (P11511 whole entry, looked up): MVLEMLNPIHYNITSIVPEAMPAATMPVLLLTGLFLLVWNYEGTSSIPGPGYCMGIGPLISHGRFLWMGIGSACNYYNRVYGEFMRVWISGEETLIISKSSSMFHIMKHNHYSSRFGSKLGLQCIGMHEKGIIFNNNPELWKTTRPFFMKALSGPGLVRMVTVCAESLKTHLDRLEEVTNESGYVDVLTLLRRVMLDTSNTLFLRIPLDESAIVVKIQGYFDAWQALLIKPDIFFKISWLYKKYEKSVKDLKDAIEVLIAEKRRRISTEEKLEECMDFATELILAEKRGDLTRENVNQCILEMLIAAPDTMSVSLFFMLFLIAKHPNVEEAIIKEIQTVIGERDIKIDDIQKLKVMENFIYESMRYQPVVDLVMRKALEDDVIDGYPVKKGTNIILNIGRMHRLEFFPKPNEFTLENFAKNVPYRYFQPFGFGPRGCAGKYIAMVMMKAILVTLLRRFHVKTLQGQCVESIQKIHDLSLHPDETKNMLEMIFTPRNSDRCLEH
Sequence of Estrogen receptor (Homo sapiens) (P03372 whole entry, looked up): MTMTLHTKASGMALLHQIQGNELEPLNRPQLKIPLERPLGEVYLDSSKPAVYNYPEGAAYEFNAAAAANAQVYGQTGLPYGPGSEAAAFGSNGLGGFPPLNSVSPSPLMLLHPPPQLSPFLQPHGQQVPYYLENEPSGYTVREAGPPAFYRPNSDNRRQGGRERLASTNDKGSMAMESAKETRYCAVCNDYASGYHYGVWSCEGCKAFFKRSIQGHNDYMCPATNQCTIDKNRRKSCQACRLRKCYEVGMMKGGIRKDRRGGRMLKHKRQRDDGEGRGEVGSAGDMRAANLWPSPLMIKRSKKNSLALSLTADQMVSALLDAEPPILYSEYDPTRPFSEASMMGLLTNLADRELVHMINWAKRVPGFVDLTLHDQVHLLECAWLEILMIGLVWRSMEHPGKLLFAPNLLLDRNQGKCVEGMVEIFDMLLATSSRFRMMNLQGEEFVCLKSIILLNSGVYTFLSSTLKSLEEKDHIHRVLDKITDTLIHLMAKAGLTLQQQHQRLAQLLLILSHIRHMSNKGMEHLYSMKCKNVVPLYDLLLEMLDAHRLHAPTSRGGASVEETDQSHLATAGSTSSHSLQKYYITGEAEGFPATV
Sequence of Peroxisome proliferator-activated receptor gamma (Homo sapiens) (P37231 whole entry, looked up): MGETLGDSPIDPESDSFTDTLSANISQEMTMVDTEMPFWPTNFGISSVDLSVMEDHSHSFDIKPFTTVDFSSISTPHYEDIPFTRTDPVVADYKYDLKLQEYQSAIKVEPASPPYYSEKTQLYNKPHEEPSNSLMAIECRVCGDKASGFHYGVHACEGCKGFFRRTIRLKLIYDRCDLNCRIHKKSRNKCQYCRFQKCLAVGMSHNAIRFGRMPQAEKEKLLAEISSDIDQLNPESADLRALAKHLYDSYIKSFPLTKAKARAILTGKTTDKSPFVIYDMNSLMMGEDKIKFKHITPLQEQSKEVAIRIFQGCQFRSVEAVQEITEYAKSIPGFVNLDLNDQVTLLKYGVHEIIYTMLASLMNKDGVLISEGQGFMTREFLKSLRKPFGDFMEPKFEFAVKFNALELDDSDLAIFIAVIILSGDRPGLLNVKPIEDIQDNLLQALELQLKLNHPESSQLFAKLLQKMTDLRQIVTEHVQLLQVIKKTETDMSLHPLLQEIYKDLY
Sequence of Aryl hydrocarbon receptor (Homo sapiens) (P35869 whole entry, looked up): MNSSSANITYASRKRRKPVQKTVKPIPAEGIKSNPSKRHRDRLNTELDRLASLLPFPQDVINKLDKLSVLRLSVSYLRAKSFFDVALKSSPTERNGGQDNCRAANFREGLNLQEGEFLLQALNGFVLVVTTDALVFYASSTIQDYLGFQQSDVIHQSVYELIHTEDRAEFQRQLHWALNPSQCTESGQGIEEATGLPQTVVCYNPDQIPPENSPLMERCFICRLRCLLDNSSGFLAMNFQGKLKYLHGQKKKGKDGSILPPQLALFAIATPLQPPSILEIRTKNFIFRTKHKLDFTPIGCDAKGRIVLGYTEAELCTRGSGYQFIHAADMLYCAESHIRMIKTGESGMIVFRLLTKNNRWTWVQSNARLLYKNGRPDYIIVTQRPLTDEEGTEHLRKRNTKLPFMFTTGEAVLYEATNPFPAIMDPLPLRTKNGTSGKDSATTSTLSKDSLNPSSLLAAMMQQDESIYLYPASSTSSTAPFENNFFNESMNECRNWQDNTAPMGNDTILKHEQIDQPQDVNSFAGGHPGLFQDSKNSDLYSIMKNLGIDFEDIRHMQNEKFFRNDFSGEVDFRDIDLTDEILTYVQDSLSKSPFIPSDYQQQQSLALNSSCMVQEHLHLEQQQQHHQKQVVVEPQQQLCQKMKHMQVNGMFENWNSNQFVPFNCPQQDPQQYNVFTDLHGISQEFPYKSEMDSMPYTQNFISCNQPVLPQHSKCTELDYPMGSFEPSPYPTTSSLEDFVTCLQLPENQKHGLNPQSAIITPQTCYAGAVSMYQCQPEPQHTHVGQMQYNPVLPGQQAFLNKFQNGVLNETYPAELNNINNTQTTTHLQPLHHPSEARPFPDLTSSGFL

Regarding `CC(C)(C)CC(C)(C)c1ccc(Nc2ccc(C(C)(C)CC(C)(C)C)cc2)cc1`, the activity change, negative = cytotoxic in test [1] is 10.6% [at 8.44 µM]. Besides, the activity, negative = inhibition in [2] was 9.26% [at 8.44 µM]; in [4], -8.94% [at 6.71 µM]; in [10] it was -0.995% [at 8.47 µM]. The activation is 1.29% [at 8.08 µM] in test [3]; -3.98% [at 6.71 µM] in test [6]; -8.83% [at 8.47 µM] in test [7]; -2.79% [at 8.47 µM] in test [12]; 0.247% [at 7.08 µM] in [14]; 0.375% [at 5.95 µM] in [17]. The activity, negative = cytotoxicity in test [5] was -17.2% [at 6.72 µM]. In addition, the activity change, negative = inhibition in test [8] was 1.65% [at 8.47 µM]. For the same compound, the activity change, negative = cytotoxicity is 8.25% [at 8.47 µM] in test [9], 3.33% [at 8.47 µM] in [11], -4.03% [at 5.95 µM] in test [15] and 7.93% [at 5.95 µM] in test [16]. Further, the viability change, negative = cytotoxic in test [13] is -11.3% [at 8.47 µM].
Regarding `C=C(C)C(=O)OCCCCCCCCCC`, the Potency entry in [1], in test [2], in [4], in test [5], in test [6] and in test [7] was “inactive” each time. Further, the Potency entry in [8], in test [9], in test [10], in test [11], in test [12] and in test [13] was “inactive” each time. For the same compound, the Potency result in test [14], in test [18], in test [15], in test [19], in test [20] and in test [16] was “inactive” throughout. In [3], the result was inactive.
Take `CCCCCCCC`: the Potency result in [1], in test [2], in test [4], in test [5], in [8] and in test [9] was “inactive” in each case. For the same compound, the Potency result in [10], in test [11], in test [12], in test [13], in test [18] and in test [15] was “inactive” in each case. Further, the Potency entry in [19], in test [20], in test [16] and in test [17] was “inactive” in each case. Moreover, the outcome in test [3] was inactive.
Consider `CCN1C(=O)c2ccccc2C1Nc1ccc(OCCN2CCCCC2)cc1` (stereo unspecified), for which the Potency entry in [1], in [2], in test [4], in test [5], in test [6] and in test [7] was “inactive” throughout. Further, the Potency result in [8], in [10], in test [11], in test [12], in [13] and in [14] was “inactive” each time. Further, the Potency entry in [15], in test [20], in test [16] and in [17] was “inactive” each time. Besides, the outcome in [3] was inactive.
In the case of `OC1CCC(C2CCCCC2)CC1` (stereo unspecified), the Potency result in test [1], in [2], in test [4], in test [5], in test [6] and in [8] was “inactive” in each case. The Potency result in test [9], in test [10], in [11], in test [12], in test [13] and in test [14] was “inactive” in each case. Further, the Potency entry in test [15], in test [20], in [16] and in test [17] was “inactive” each time. Also, in test [3], the compound was called inactive.
As to `O=C1CCCCCCCCCCCCCCCO1`, the Potency entry in test [1], in [2], in [5], in [6], in test [7] and in test [8] was “inactive” throughout. Moreover, the Potency result in [9], in test [10], in test [11], in test [12], in [13] and in test [14] was “inactive” each time. Besides, the Potency result in test [15], in test [20], in [16] and in test [17] was “inactive” throughout. Moreover, the outcome in [3] was inactive.
Regarding `S=c1nccc[nH]1`, the Potency entry in [1], in [2], in test [4], in test [5], in [8] and in test [9] was “inactive” in each case. Further, the Potency result in test [10], in [11], in [12], in test [13], in test [14] and in test [15] was “inactive” each time. Moreover, the Potency result in test [20], in test [16] and in [17] was “inactive” in each case. The outcome in test [3] was inactive. In addition, the Potency in test [7] was 30.7 µM (active).
